# Measurements: PubChem BioAssay AID1626 (SRMLSC, 2009)
# In all, about 220,000 compounds went through this assay and about 2,000 (0.91%) were called active. Inconclusive results (about 2%) are left out. Only a sample is shown. Measured potencies and affinities stand elsewhere. Values without a mark were called inactive. Cut-off read from the data, not from the text of the source: inconclusive = inhibition above about 80% without an active follow-up result; inactive = below that; test concentration not stated here.
# Assay: M. tuberculosis H37Rv growth inhibitors, H37Rv strain (AID 1626);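 note: bacteria incubated seven days before Alamar blue readout; 0% = bacteria only wells and 100% = bacteria with antibiotic wells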
# Details: active compounds read high, concentration not given here
row,SMILES,inhibition
1,CSc1ccccc1NC(=O)COC(=O)c1ccccc1Cc1ccccc1,7.08%
2,N#CC1=C2N=C(N)c3ccccc3N2C2=C(C(=O)CCC2)C1c1ccc(Cl)cc1 (stereo unspecified),-9.07%
3,Cc1ccc(C(=O)Nc2ccc(N3CCN(S(C)(=O)=O)CC3)cc2)cc1C,-8.49%
4,C=CCOc1ccc(/C=C2\C(=N)N3N=C(S(=O)(=O)CC)SC3=NC2=O)cc1OC,-2.08%
5,O=C(c1ccco1)N1CCN(CCCCN2C(=O)c3ccccc3C2=O)CC1,-5.13%
6,CC1CN(C(=O)c2cc(F)c(F)cc2Cl)CC(C)O1 (stereo unspecified),-4.24%
7,c1ccc(C(OCCN2CCNCC2)c2ccccc2)cc1,-7.41%
8,Fc1ccc(C(OCCN2CCCC2)c2ccc(F)cc2)cc1,3.27%
9,Clc1ccccc1CN1CCN(CCCc2ccccc2)CC1,6.37%
10,Fc1ccc(C(OCCN2CCCC2)c2ccc(Br)cc2)cc1 (stereo unspecified),11.1%
11,COc1ccc(C(C)=O)cc1COC(=O)C(CO)NS(=O)(=O)c1ccc(Br)cc1 (stereo unspecified),7.85%
12,Cc1ccc(C(=O)N2CCN(c3cc4c(cc3[N+](=O)[O-])n(C)c(=O)n4C)CC2)cc1,-9.29%
13,CC(C)Sc1nc2c(c(=O)[nH]c(=O)n2C)n1Cc1ccc(Cl)cc1,11.2%
14,O=c1c2ccccc2c(-c2ccccc2)nn1-c1ccccc1,8.6%
15,CC(C)NC(=O)C(=O)NC1CCCCCC1,-2.43%
16,O=[N+]([O-])c1ccc(N/N=C/c2cn(-c3ccccc3)nc2-c2ccccc2)cc1,30.5%
17,COc1ccc(/C=N/NC(=O)c2c([N+](=O)[O-])c(C)nn2C)cc1,1.88%
18,CS(=O)(=O)c1ccc2nc(NC(=O)c3ccc(NS(=O)(=O)c4cccc([N+](=O)[O-])c4)cc3)sc2c1,34.8%
19,CC(=NCC1CCCO1)c1c(O)n(-c2ccccc2C)c(=O)[nH]c1=O (stereo unspecified),-6.91%
20,CCNC(=O)c1cc2c(=O)n3cccc(C)c3nc2n(CCc2ccccc2)c1=N,-3.98%
21,CCOCCCn1c(=N)c(C(=O)NCc2ccc3c(c2)OCO3)cc2c(=O)n3cccc(C)c3nc21,26.6%
22,CCCn1c(=N)c(C(=O)NCC2CCCO2)cc2c(=O)n3cccc(C)c3nc21 (stereo unspecified),-1.86%
23,N=c1c(C(=O)NCc2ccco2)cc2c(=O)n3ccccc3nc2n1CCc1ccccc1,-6.57%
24,COc1ccc(N2CCN(C(=O)CCCCCn3c(=O)[nH]c4ccsc4c3=O)CC2)cc1,0.96%

row,SMILES,inhibition
1,CS(=O)(=O)N1Cc2ccccc2CC1C(=O)Nc1ccccc1C(N)=O (stereo unspecified),0.87%
2,CCc1ccc(N2Cc3ccccc3C2)cc1,14.3%
3,CN(C)CCNC(=O)/C=N/O,-1.95%
4,O=C(NC1CCCCCC1)c1ccccc1-c1ccccc1,36%
5,O=C(NC1CCCCC1)c1ccccc1-c1ccccc1,0.73%
6,COc1cc(/C=N/NC(=O)CCc2n[nH]c(=O)[nH]c2=O)cc(OC)c1OC,-3.85%
7,CCCCN1C(=O)CC(Sc2ncccc2C(=O)O)C1=O (stereo unspecified),3.02%
8,Cc1cc(N2C(=O)C3CCCN3C2c2cccc(Cl)c2)no1 (stereo unspecified),-8.92%
9,Cc1ccc(NC(=O)COc2ccccc2[N+](=O)[O-])nc1,0.84%
10,CN(C(=O)COc1ccccc1)c1nc(-c2ccc(F)cc2)cs1,-0.64%
11,Cc1ccc(C(=O)N(CC#N)CC#N)cc1C,0.74%
12,N#CCCN(C(=O)CCl)c1cccc(Cl)c1,32.5%
13,Cc1cccc(-c2noc(CCCOc3ccc(Cl)cc3Cl)n2)c1,-7.47%
14,Cc1ccc2c(c1)N=C(c1ccc(F)cc1)CO2,-1.59%
15,Clc1ccc(C2=Nc3cc(Cl)ccc3OC2)cc1,-4.24%
16,COCC(COCCCNC(=O)Nc1ccc(Br)cc1)OC (stereo unspecified),2.27%
17,CCOC(=O)c1sc(C)c2c1NC1(CCCCC1)NC2=O,2.89%
18,O=C(NCc1cccnc1)c1ccccc1CCc1ccccc1,5.46%
19,COC(=O)CSc1nnc(-c2ccncc2)o1,-2.74%
20,CSc1nnc(-c2ccc([N+](=O)[O-])cc2)o1,34%
21,C=CCSc1nnc(-c2cccnc2)o1,-5.82%
22,NC(=O)CSc1nnc(-c2ccc([N+](=O)[O-])cc2)o1,-3.14%
23,N#CCSc1nnc(-c2sc3ccccc3c2Cl)o1,11.6%
24,CCOC(=O)CSc1ncc(-c2ccc([N+](=O)[O-])cc2)[nH]1,47.4%

row,SMILES,inhibition
1,Cc1ccc(S(=O)(=O)Nc2ccc(-c3nnc(SCc4ccccc4Cl)o3)cc2)cc1,0.5%
2,Cc1ccc(CSc2nnc(-c3ccc(NS(=O)(=O)c4ccccc4)cc3)o2)cc1,11.7%
3,COC(=O)c1cc(NS(=O)(=O)c2ccc(C)c3ccccc23)ccc1N1CCOCC1,-0.65%
4,O=C1CC(N2CCC(O)CC2)C(=O)N1c1ccc(Br)cc1 (stereo unspecified),-5.77%
5,O=C(CC1(O)C(=O)N(CCc2ccccc2)c2ccccc21)c1ccccn1 (stereo unspecified),-2.54%
6,CC(=O)c1c(C)[nH]c(C(=O)OCC(=O)N2c3ccccc3NC(=O)C2(C)C)c1C,1.01%
7,CCS(=O)(=O)Nc1ccc(-c2nnc(SCC(=O)OC)o2)cc1,6.98%
8,COC(=O)CSc1nnc(-c2ccc(S(=O)(=O)NCc3cccs3)cc2)o1,62.9%
9,COC(=O)COc1cc(Cl)c(C=O)cc1OC,4.35%
10,COC(=O)COc1ccccc1/C=C1/NC(=O)NC1=O,-6.93%
11,OC1CN=C2CCCc3c2n(c2ccc(Cl)cc32)C1 (stereo unspecified),-8.27%
12,Cc1ccc2c(c1)c1c(n2C)C(=O)CCC1,-12.1%
13,CCN1CCn2c3c(c4cc(C)ccc42)CCCC31 (stereo unspecified),3.23%
14,COc1ccc2c(c1)c1c3n2CCN(C)C3=NCC1,-9.72%
15,Cc1ccc(C(=O)Nc2cc(C)c(OCC(=O)N3CCOCC3)c(C)c2)cc1,0.81%
16,COc1ccc(C2C(C#N)=C(N)Oc3cc(C)n(Cc4ccco4)c(=O)c32)cc1 (stereo unspecified),3.54%
17,CC1(C)Cc2nc3sc4c(SCC(=O)O)ncnc4c3cc2CO1,-5.61%
18,CCSc1ncnc2c1sc1nc3c(cc12)COC(C)(C)C3,12.9%
19,O=C(NCCCn1ccnc1)C(=O)NCC1OCCCN1S(=O)(=O)c1ccc(Cl)cc1 (stereo unspecified),1.46%
20,O=C(O)c1ccc(CN2CCCCC2)o1,-8.71%
21,COc1ccc(C2(CNC(=O)c3ccc(OC)c([N+](=O)[O-])c3)CCCCC2)cc1OC,8.89%
22,COc1ccc(C2(CNC(=O)c3cccc([N+](=O)[O-])c3)CCCCC2)cc1OC,17.8%
23,O=C(Nc1nnc(SCC(=O)N2CCCCC2)s1)c1cccs1,-7.76%
24,Cc1ccc(F)cc1NC(=O)C1CCN(c2cnccn2)CC1,-7.04%

row,SMILES,inhibition
1,Cc1nn(Cc2ccccc2)c(N)c1-c1ccccc1,-0.48%
2,O=C(Nc1ccccc1)c1n[nH]c(Cn2cncn2)n1,-3.09%
3,COc1ccc(NC(=O)CSc2nc3ccc(OC)cc3[nH]2)cc1,45.7%
4,O=C(CSc1nc2ccc(Cl)cc2[nH]1)NC1CCCc2ccccc21 (stereo unspecified),17.1%
5,COc1ccc2nc(SCC(=O)Nc3ccccc3)[nH]c2c1,6.28%
6,NS(=O)(=O)c1cccc(NC(=O)CSc2nc3ccc(Cl)cc3[nH]2)c1,-6.21%
7,O=C(OCC(=O)N1CCCC1=O)C1COc2ccccc2O1 (stereo unspecified),2.07%
8,CCN(CC)CCCNC(=O)c1cn(C)c2ccc(S(=O)(=O)N(C)C)cc2c1=O,-9.88%
9,O=C(CCc1nc2ccccc2c(=O)[nH]1)N1CCN(c2ccc(F)cc2)CC1,-1.16%
10,COc1cc(/C=N/n2c(-c3n[nH]c4c3CCC4)n[nH]c2=S)cc(OC)c1O,-6.81%
11,CC1CCN(S(=O)(=O)c2ccc3[nH]c(=O)cc(C(=O)O)c3c2)CC1,-1.86%
12,NS(=O)(=O)c1ccc(Sc2nc3ccccc3s2)c([N+](=O)[O-])c1,5.37%
13,CS(=O)(=O)c1ccc(Sc2nc3ccccc3s2)c([N+](=O)[O-])c1,76.8%
14,CN1CCc2c(C#N)c(N3CCOCC3)nc(NCC3CCCO3)c2C1 (stereo unspecified),-11.2%
15,C=CCSc1nnc(-c2sc(-c3ccccc3)nc2C)n1C,6.24%
16,C#CCOCCOCCOCCNc1nc(N2CCN(C(=O)[C@H](CCC(=O)O)n3cc(C(N)CC(C)C)nn3)CC2)nc(N2CCN(C(=O)[C@H](Cc3ccc(O)cc3)n3cc(C(N)CC(C)C)nn3)CC2)n1 (stereo partly specified),-8.68%
17,CC(C)C(=O)Nc1ncc(Cc2ccc(Cl)cc2)s1,18.6%
18,Cc1ccc(C(=O)Nc2ncc(Cc3ccc(SC(F)F)cc3)s2)cc1,6.66%
19,CC(=O)Nc1ncc(Cc2cccc(Cl)c2)s1,3.07%
20,O=C(Nc1ncc(Cc2ccccc2Cl)s1)c1ccc([N+](=O)[O-])cc1,-9.37%
21,O=C(Nc1ncc(Cc2cccc(Cl)c2)s1)c1ccc([N+](=O)[O-])cc1,-4.66%
22,Cc1ccc(C(=O)Nc2ncc(Cc3ccccc3)s2)o1,-9.94%
23,O=C(Nc1ncc(Cc2ccccc2)s1)C1COc2ccccc2O1 (stereo unspecified),13.8%
24,CC(C)C(=O)Nc1ncc(Cc2ccccc2Cl)s1,-0.08%
